In PubChem BioAssay AID1508600 (Functional Genomics Laboratory (NCATS/FGL), 2020):
The campaign covered roughly 53,000 sequences. About 3,700 (7%) were called active. This is one part of a sample in which actives are shown more often than they occur. Unmarked numbers belong to inactive results.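 Rule for the calls: active = gene knockdowns whose robust z-score for IL-1 alpha signal is at least 2 or at most -2, so actives lie on both sides; inactive = the rest.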

Assay: Components of the Cytosolic LPS Sensing Pathway: Gene Identification via Genome-wide siRNA Screen
Conditions: RAW264.7 macrophages, IL-1a HTRF, actives lie on both sides, screened at 100 nM (by protocol), cells primed 5 h with Pam3CSK4 first
Text: Non-canonical inflammasome activation by cytosolic LPS is a critical component of the host response to Gram-negative bacterial infection, however we lack a comprehensive understanding of the cellular processes that control this pathway. Here we describe a genome-wide siRNA screen to identify genes regulating the mouse macrophage IL-1 alpha response to cytosolic LPS.
RAW264.7 cells were maintained in complete DMEM media, comprising DMEM with 4.5 g/L glucose, 10% FBS (Gemini Bio-Products, West Sacramento, CA), 2 mM Glutamine (Lonza) and 20 mM HEPES (Lonza), hereafter complete DMEM.
The RNAi screen was conducted in 384-well format using the Ambion Silencer Mouse Genome siRNA Library (#4391425), which consists of three unique, nonoverlapping, nonpooled siRNAs for each of 17,000 gene targets. siRNA reagents ([…]) were stamped into 384-well white flat-bottom microplates (Corning, 3570) using a Velocity11 VPrep liquid handling system (Agilent) integrated into a BioCel robotic platform (Agilent) in columns 1-22, leaving columns 23-24 empty for negative (Ambion, Negative control #1) and positive (mouse Casp4) controls, respectively. The median value of each plate's negative control column was used to normalize sample wells, and the positive control was used to assess transfection efficiency and assay performance.
Lipofectamine RNAiMAX Transfection Reagent ([…]; Invitrogen) was added in […] serum-free, antibiotic-free media to plate wells using a Thermo Scientific Matrix WellMate and Microplate Stacker. Plates were incubated for 45 min at room temperature to allow for the sufficient formation of siRNA-lipid complexes. Cells were seeded at a density of 1x10^4 cells per well in 20 microL media containing 20% (vol/vol) FBS without antibiotics. The final concentration of siRNA in each well was 100 nM. Cells were cultured for 48h at 37 degrees C in 5% CO2 before addition of […] of TLR ligand Pam3CSK4 for 5 hours. The medium was then removed, replaced with […] growth media and cell were transfected with […] of LipidA and TransIT-TKO (Mirus) for 24 hour. At the end of the LipidA treatment, […] of supernatant was transferred to a 384 Greiner Bio-one non-binding low volume plate and […] of IL-1a HTRF reagent (Cisbio, 62MIL1APEH) was added and incubated at room temperature overnight. The plates were read on an EnVision plate reader (PerkinElmer). Cell viability was measured by adding 20ul Cell Titer Glo to the original plate and running a luminescence read on the EnVision. The quantified IL-1a signal for each siRNA gene-targeted well was divided by the median of the negative control wells and multiplied by 100 to achieve a negative control normalized value for each well/siRNA. This normalized value was then used to generate a robust z-score by first taking the log of each value and then by subtracting the median and dividing by the […].

| Sequence | z-score |
| --- | --- |
| GCAUAAAAAACGAAUAGAGTT against Smc1b | -0.432 |
| CGACCAGCUUCUAGUGCUUTT against Pcdha8 | -0.431 |
| CCCAGGGAGAAUUGACUUGTT against Sertad1 | 0.0114 |
| GGGCCUUACGUCAUUCUCUTT against Dnajb7 | -0.319 |
| GCUAAACACGCUGAAUAUUTT against Phf10 | 0.107 |
| GGAACUUUUUAAGAUGCGUTT against Ranbp1 | -0.36 |
| GGACAUUUUUAUGCACAAUTT against Il1rl2 | 1.76 |
| GGAAUGGUCCCUCCAAUGATT against Prpf40b | 2.38 (active) |
| GCUACUAAACAAGCCGGCATT against Msl1 | 0.341 |
| UAGAAUUGAUUGAGGACUCTT against Ly6c1 | 0.602 |
| GGACUUAUUAUGUGAGUGUTT against Ncbp2 | 0.555 |
| GGAUCCUCUUCUAUCUUUATT against Pycr1 | -1.27 |
| GGCCAUCACUAAAUAAUGGTT against Ctdspl2 | -0.123 |
| GGGAAGAAGAGAUUCUGAUTT against Cep250 | -1.53 |
| GGAAAGAUGAGACCACCCGTT against Stau1 | -0.582 |
| GCCCUUUUCAUUCUCCAGATT against Zdhhc25 | 4.39 (active) |
| GGAAGACAUAUUAACUACUTT against Gpr37 | 0.544 |
| GGAGUCUCCUUAUAUUAAUTT against Alcam | 0.896 |
| CGGUCAUUAAUGAAGCCUGTT against Pamr1 | 2.65 (active) |
| CCAGAUAAGCCUCAUCAAUTT against Scn5a | -0.163 |
| GCUACUCCAUUUACAUCUATT against H2bc1 | -0.122 |
| GGUAUGAGUACAAAUACUGTT against Tek | 1.97 |

| Sequence | z-score |
| --- | --- |
| GGGAAAAAUGGACUAGCAUTT against Ahctf1 | 0.888 |
| GGUCAUGUUUCUCUCCCAATT against Veph1 | -2.11 (active) |
| CCUAAAUUUGACUGUGCCUTT against Nudt10 | 2.13 (active) |
| GGCAAAAAUUUUUUCAUGCTT against Abcb4 | -0.47 |
| CCAUGACUACAACACAUACTT against Ndufv3 | -3.07 (active) |
| GGGCCUGAUCUACCUGUUUTT against Slc6a18 | 0.255 |
| GGUUCCUACGAGUUCACUGTT against B130024G19Rik | -2.76 (active) |
| GCAAGAAGGUUAUUCUAUATT against Atxn3 | 0.399 |
| GGGUUUGAACUGGUGAUUGTT against Cenpp | -0.525 |
| GGAGGAUGGCUUUACCGCATT against Mib2 | -1.64 |
| GGAGAUUGAAGAGCUCCGATT against Cabp1 | -0.0021 |
| GGUGGUGAACUGUUUGACCTT against Pnck | -1.58 |
| GCUAGCACUAAGUGAACCUTT against Ppp1r21 | 1.25 |
| GGUGUAUGUCACCCUGACCTT against Sag | -0.617 |
| CGAACACUAAGCUUUGAUATT against Rab11fip2 | -0.493 |
| GGCAGGACAUUCUCAAAUCTT against Praf2 | 2.51 (active) |
| AACCAGAGGUCCUAAAUACTT against Mmp28 | -0.948 |
| GGACAAAAGACAAUCGAGATT against Parp2 | -0.273 |
| CCAUGUUAGAACUGGGACUTT against Tafa2 | 2.44 (active) |
| GCCACAACAACUUGAGCAGTT against Amigo1 | 2.36 (active) |
| GGACUUUUUCACUUUCAAATT against Ugt1a5 | -0.198 |
| GGCGAAGGUGUAGAAUCUCTT against Samd12 | 2.48 (active) |

| Sequence | z-score |
| --- | --- |
| GCCAAAAGGAGGACAUACCTT against Mylk3 | 1.08 |
| CCAAUAACAGGAUUGAGAATT against Tnfrsf8 | -0.528 |
| GGACCUGAAUAAGACUAUUTT against Lgmn | -0.429 |
| GGUCAGCCAGACCAUUUCUTT against Edc3 | -1.27 |
| CCUCUCAAGAAAUCGUGCATT against Trim47 | 0.978 |
| GGCUAAAAUAAAGAAGAAGTT against Cfap100 | 0.00546 |
| GGUCACAGAAUCGGUUUCATT against Cuta | 1.02 |
| CGCCAUAGUUGGUUUUGUUTT against Scamp4 | 1.2 |
| GGAAGAGACUUAUAAUGGUTT against Olfr1214 | 1.28 |
| GGGUUUAAUCAUGAUAGAATT against Tet2 | -0.583 |
| GGAGAAAGAUGGCAUAAUGTT against Slitrk6 | -0.595 |
| GGCUACGUGAAGGAACAGUTT against Rps10 | 0.397 |
| GAUAAUGGUCACUAAAUCUTT against Vmn1r4 | -1.65 |
| GGAUGACUGUAAGUUACGGTT against Mast2 | -0.229 |
| GGUAGCUAAGAAGUUUAUUTT against Dck | 1.55 |
| CGGCCUGACAUCAACCUUGTT against Fam193b | -0.915 |
| GGGAAAAGAUCGACAAAGATT against Plk2 | -0.217 |
| GGGAAUCAACGCAAAGUUGTT against Pcdhga5 | -0.00294 |
| GGAAGUGCUCUGCUGUACATT against Eml6 | 0.655 |
| GGAGCUAUAUUCUCACCCATT against Ptpn1 | -2.06 (active) |
| GGAAAUAUGUGUCCGCACUTT against Mfap2 | -0.0699 |
| GCCAUAGCUAUUGUCAUUCTT against Mmp16 | 0.441 |

| Sequence | z-score |
| --- | --- |
| CCAGGUGUAACAAAAAAGATT against Dtl | 1.09 |
| GCCACUCUAGCUCGUAUUGTT against Des | 0.896 |
| CGACUACCACACGUGGAAUTT against Hvcn1 | 1.36 |
| GGGAUCAGAGAUAUAGCCATT against Vmn1r192 | -1.74 |
| GCUUACCUUGUUCUUAAAGTT against D2hgdh | -1.62 |
| GGCUGAAAUAAAACAAGAATT against Use1 | -0.778 |
| GGAAACAGUAGAAGAUGAGTT against Fam220a | 0.151 |
| GGGUGGAGAACCAAGUUUUTT against Tmed6 | 3.21 (active) |
| GGCUUUUCGUUGUAAAUCATT against 9930111J21Rik2 | 0.735 |
| GGGACAGGAACAAACAAGCTT against Polq | 2 |
| CCUGUCUUUAGUGGACUUUTT against Olfr1453 | 0.22 |
| GGAUUUUGUCGGCAAGGCCTT against Ap5s1 | -3.12 (active) |
| GGAGAAUUGUUUUUACCAGTT against Bbox1 | 0.13 |
| CCCUAUUGUCAAUAUUCUATT against Nr1h5 | 0.492 |
| GGAGACUGGAGAGCAAAAUTT against Krt18 | -1.44 |
| GGUGAAAGACCAUUUAUUUTT against Zxdc | 0.657 |
| CGAUGAACACACGUCUUAUTT against Dtl | 2.05 (active) |
| GGCCCUCUCCAAGUCUAUATT against Pex7 | 0.7 |
| GGACUGUCCUCCAAUUUGCTT against Nat8f3 | -2.6 (active) |
| GGCAAUUCGAAUUUUGGUUTT against Rtraf | 0.891 |
| GGUUAUUCAAAAAUGCAACTT against Rcor1 | -0.559 |
| GGAAAGCAUGAGUUAAUAATT against Slain2 | 1.38 |

| Sequence | z-score |
| --- | --- |
| CCCAAGCACCAGCCCUAUATT against Frmd8 | -1.58 |
| GAAAAGAAUUCCAGAAGAUTT against Sec61g | 1.19 |
| GGACAAGACCAGCAAAUACTT against Six6 | -1.58 |
| CGGGAAAGAGAUCAUCCCUTT against Nr1i2 | -3.3 (active) |
| GGGCCACACAGAAAUGGUUTT against Ank1 | 0.994 |
| GGACCAAUGUUUUCUUCCUTT against Gngt2 | 0.773 |
| GGUACCACCAUGCUAUGGUTT against Krtap19-9b | 0.646 |
| CCAUUCGAUACCUCGUGCATT against Dhps | -0.249 |
| GGAUGAGAUCAACUUCCUCTT against Krt7 | -0.6 |
| GCUACAGCUUCAAUUAAAUTT against Birc6 | 0.135 |
| GGAUACAUUAAUUGUUUGGTT against Ppp4r3b | 2.55 (active) |
| GGUUGAUUCUUAAAUUGUGTT against Slc6a5 | 0.331 |
| GCCUCGUGAAUAAUUGAAATT against Ddt | 0.967 |
| GGUAAACAUGUCUAUGACUTT against Fpr-rs7 | -2.09 (active) |
| GCCCUAUCUACCAUAACACTT against Dok3 | -2.11 (active) |
| GGAACUGAAAAACUCAACUTT against Evi2a | -3.13 (active) |
| GGACUCCCUGGAUUUCAGATT against Rapgef3 | -1.34 |
| GGACUUUGACCCGUACUAUTT against Scn8a | 0.951 |
| GCAAAAGUGUAUCAUGAUGTT against Olfr1052 | -2.17 (active) |
| GCUCAUUCCAGGUAUCUGATT against Fcna | -1.19 |
